SMILES strings stand for the structures. In all, about 110,000 compounds were measured (“z-score”: median about -0.1, highest 2% from about 2 on). What follows is part of a selection rich in the highest values, with near analogues and random picks from the rest. Active and inactive are the calls of the source.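 Rule for the calls: active = z-score in the third read window above 3 or below -3; inactive = the rest.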

Sequence of Metabotropic glutamate receptor 8 (Rattus norvegicus) (P70579 whole entry, looked up): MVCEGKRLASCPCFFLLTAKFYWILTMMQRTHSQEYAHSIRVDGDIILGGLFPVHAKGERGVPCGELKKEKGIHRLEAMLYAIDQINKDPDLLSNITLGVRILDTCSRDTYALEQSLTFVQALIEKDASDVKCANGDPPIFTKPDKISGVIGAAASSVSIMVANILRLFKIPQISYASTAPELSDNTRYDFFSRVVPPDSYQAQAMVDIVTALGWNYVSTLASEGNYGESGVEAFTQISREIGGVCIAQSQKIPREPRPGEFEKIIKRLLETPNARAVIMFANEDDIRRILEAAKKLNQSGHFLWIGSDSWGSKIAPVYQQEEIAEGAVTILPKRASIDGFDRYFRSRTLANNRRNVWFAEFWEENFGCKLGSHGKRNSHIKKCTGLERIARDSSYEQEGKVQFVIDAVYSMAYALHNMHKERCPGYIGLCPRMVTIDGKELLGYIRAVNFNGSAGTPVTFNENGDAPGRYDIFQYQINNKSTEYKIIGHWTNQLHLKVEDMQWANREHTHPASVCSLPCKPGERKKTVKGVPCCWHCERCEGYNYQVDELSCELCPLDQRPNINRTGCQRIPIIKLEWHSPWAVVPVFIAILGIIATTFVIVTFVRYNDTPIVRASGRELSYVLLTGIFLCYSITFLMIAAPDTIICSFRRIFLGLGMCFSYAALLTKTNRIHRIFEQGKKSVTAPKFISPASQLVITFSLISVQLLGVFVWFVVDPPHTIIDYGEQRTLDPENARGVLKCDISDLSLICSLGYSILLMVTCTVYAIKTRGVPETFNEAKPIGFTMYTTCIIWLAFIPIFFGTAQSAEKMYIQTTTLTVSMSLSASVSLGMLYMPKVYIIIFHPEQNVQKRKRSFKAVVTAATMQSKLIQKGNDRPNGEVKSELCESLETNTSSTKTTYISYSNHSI

This test addresses Metabotropic glutamate receptor 8 (Rattus norvegicus) (UniProt P70579). The experiment in a line: mGluR8 Gi/Go-coupled signaling modulation – cell-based, rat, thallium flux, HTS, primary screen (AID 488969). The following applies: HEK293 rat mGluR8, GIRK (G protein-gated inwardly rectifying potassium channel) thallium flux, FluoZin2; at 10 µM; stronger effect = higher value; submaximal glutamate (EC20) added with thallium.
`COc1ccc(C(CC(=O)O)NC(=O)c2sc3ccccc3c2Cl)cc1` (centres undefined) displayed a z-score of -0.476.
Compound `CCCn1nnc(NC(=O)c2ccc(F)cc2)n1` registered a z-score of -0.08.
Take `O=C(CCn1nc(-c2ccccc2)c2ccccc2c1=O)NCC1CCCO1` (centres undefined): the z-score was determined as -0.116.
Turning to `Cc1c(NC(=O)C(C)Sc2nnc(-c3ccccc3)o2)c(=O)n(-c2ccccc2)n1C` (centres undefined), the z-score is -0.308.
In the case of `CCNC(=O)NC(=O)C(C)OC(=O)c1cccnc1SC` (centres undefined) it was -0.0754.
`COc1cc(CNc2nc3ccccc3n2C)cc(OC)c1OC`: the z-score was -0.245.
`CC(C)n1c(=S)[nH]c2ccccc21`: the z-score is -0.0644.
As for `CCOC(=O)C1CCCN(C(=O)c2cccs2)C1` (centres undefined), the figure is -0.161; as for `COCCNC(=O)C(=O)N/N=C/c1ccccc1C(F)(F)F`, -0.508; as for `C=CCn1c(NC(=O)CC)c(C(=O)OCC)sc1=S`, -0.979.
As for `O=C(O)c1ccc2c(c1)ncn2C1CCCCCC1`, the figure is 0.321; as for `COC(=O)Nc1nc(C)c(C(=O)N(C)C)s1`, 4.58 (active).
In the case of `CCn1c(SC(C)C(=O)OC)nnc1-c1c[nH]c2ccccc12` (centres undefined) it was -0.657.
`OCCCc1nc2n(n1)C(c1ccccc1)C=C(c1ccc(F)cc1)N2` (centres undefined) came in with a z-score of -1.33.
As to `CSCSC1=C(C#N)C(c2ccccc2Cl)C(C(C)=O)=C(C)N1` (centres undefined), the z-score was -2.68.
Compound `C=CCn1cc([N+](=O)[O-])nc1C` had a z-score of -0.339.
In the case of `COc1cccc(N=Cc2c(O)n(-c3cccc(C)n3)c(=O)c3ccccc23)c1` it was -0.226.
As for `Cc1cccc(NC(=O)c2cc(NC(=O)c3ccco3)ccc2Cl)n1`, the figure is -0.288; as for `CC(=C1C(=O)c2ccccc2C1=O)N1CCN(C/C=C/c2ccccc2)CC1`, 2.04.
`CCOC(=O)C/C(C)=N/NC(=O)COc1ccccc1C` returned a z-score of 0.0596.
In the case of `CCOC(=O)c1ccc(N/C=C2/CCCC(C)C2=O)cc1` (centres undefined) it was 0.315; in that of `CC12CCC(C(=O)N3CCCc4ccccc43)(CC1=O)C2(C)C` (centres undefined), 3.5 (active); in that of `CC(C)(C)Nc1nc2nonc2nc1NC(C)(C)C`, -0.28.
In the case of `CC(c1ccccc1)n1c(SCC(=O)N2CC(=O)Nc3ccccc32)nc2ccccc2c1=O` (centres undefined) it was 4.74 (active); in that of `O=c1[nH]cnc2c1nc(SCc1ccccc1)n2C1OC(CO)C(O)C1O` (centres undefined), 1.45; in that of `CCC(=O)NC(=S)Nc1ccccc1C(=O)OC`, -0.308.
In the case of `COc1ccc(/C=C/C(=O)Nc2nc(N)n(-c3ccccc3)n2)cc1` it was -0.0927; in that of `Cc1nn(-c2ccccc2)c2c1C1(C(=O)N(C)c3ccccc31)C(C#N)=C(N)O2` (centres undefined), -0.0421.
In turn, `S=C(N/N=C/c1ccccc1)N1CCOCC1` had a z-score of 2.65.
As for `CCOc1ccc2cc(S(=O)(=O)n3ccnc3C)ccc2c1`, the figure is 0.917; as for `COc1ccc(NC(=O)CSc2ccc(-c3ccccn3)nn2)cc1OC`, -0.397; as for `S=C(NC1CCCCC1)N(CCc1nc2ccccc2[nH]1)C1CCCC1`, -1.02.
In the case of `O=C(Nc1nc(-c2ccccc2)cs1)c1ccc(Br)o1` it was 2.96; in that of `O=C1CSC(=Nc2ccccc2)N1`, -0.108.
Take `C/C(=N\NC(=O)CNc1cccc(C)c1)c1ccc(Br)s1`: the z-score is 0.0989.
The compound `O=c1cc(O)c2sc3nc(-c4ccccc4)cc(C(F)(F)F)c3c2[nH]1` had a z-score of -1.89.
As for `CCOc1ccc(NC(=O)C23CC4CC(C2)CC(c2ccccc2)(C4)C3)cc1`, the figure is -0.381; as for `CCCc1nc(SCC(=O)N2CCC(Cc3ccccc3)CC2)c2c(=O)n(C)c(=O)n(C)c2n1`, 1.98; as for `Cc1cc2ncn(C(=O)c3c(-c4c(Cl)cccc4Cl)noc3C)c2cc1C`, 0.106.
In the case of `COCCNC(=O)C(c1cccs1)N(C(=O)Cn1nnc2ccccc21)c1ccc(OC)cc1` (centres undefined), the z-score is 0.0248.
Consider `O=C(c1cc2sccc2n1Cc1ccc(F)cc1)N1CCCc2ccccc21`, for which the z-score was 0.225.
`C=CCNC(=S)Nc1sc2c(c1C(=O)OCC)CCN(C(=O)OCC)C2` gave a z-score of 0.145.
Compound `COC(=O)c1ccccc1NC(=S)NC(NC(=O)COc1ccccc1)C(Cl)(Cl)Cl` (centres undefined) came in with a z-score of -0.203.
In the case of `NS(=O)(=O)c1ccc(NC(=S)NC(=O)c2ccco2)cc1` it was -0.0865.
In the case of `C#CC(CO)N(CCN(Cc1ccccc1)C(C#C)CO)Cc1ccccc1` (centres undefined) it was 2.19; in that of `Cn1c(CSc2nc3ccccc3s2)n[nH]c1=S`, 1.41; in that of `COc1ccccc1Nc1nnc(C)c(=O)[nH]1`, -0.361.
In the case of `O=C(O)c1ccc(NC(=S)NC(NC(=O)c2ccco2)C(Cl)(Cl)Cl)cc1` (centres undefined) it was -0.0488; in that of `O=C(Nc1nnc(-c2ccc3c(c2)CCCC3)o1)c1ccc(Cl)cc1Cl`, 15.6 (active).
Compound `CS(=O)(=O)N1CCN(c2ccccc2NC(=O)c2ccco2)CC1` came in with a z-score of -0.175.
For `O=[N+]([O-])c1ccc(Cl)c(/C=N/NC(=S)Nc2ccccc2)c1`, the z-score worked out at 1.33.
Turning to `O=C(NC(=S)N1CCCc2ccccc21)c1ccc([N+](=O)[O-])cc1`, the z-score is 14.7 (active).
As for `COc1ccccc1/C=C/C(=O)NC(=S)N(C)C1CCCCC1`, the figure is 4.46 (active).
As to `CNc1ccc(Br)cc(C(=O)/C=C/c2ccc3c(c2)OCO3)c1=O`, the z-score was 0.111.
Compound `Cc1cc(C)c2oc(-c3ccc(C)c(NC(=S)NC(=O)/C=C/c4ccco4)c3)nc2c1` registered a z-score of -0.0423.
In the case of `CCOC(=O)C1=C(NC(=S)NC(=O)c2ccccc2)c2ccccc2CC1(C)C` it was 5.58 (active); in that of `CCOn1c(=O)c(-c2ccc(Cl)cc2)[n+]([O-])c2ccccc21`, 0.119; in that of `COC(=O)CCSc1cc(NCCOC(C)=O)c([N+](=O)[O-])c2nonc12`, -0.0935.
In the case of `Cc1csc(N(C(=O)c2cccc(S(=O)(=O)N3CCCC3)c2)c2ccccc2)n1` it was -0.475; in that of `C=CCNC(=S)NNC(=O)COc1c(Cl)cc(Cl)cc1Cl`, 0.71.
As for `COc1ccc(-c2cc(-n3c(C(F)(F)F)nc4ccccc43)n(CCC#N)n2)cc1`, the figure is -0.215; as for `Cc1ccc(-c2c(C)sc(NC(=O)C3C4CCC(O4)C3C(=O)O)c2C(=O)OC(C)C)cc1` (centres undefined), 4.99 (active); as for `CCn1c(COc2ccccc2)nnc1SCc1ccc(C#N)cc1`, -0.725.
`C/C(=N\NC(=S)NCc1ccccc1)c1ccc(Cl)cc1`: the z-score stood at 0.101.
In turn, `CCOC(=O)c1cc(-c2ccc(OC(F)F)cc2)nc2nc(SC)[nH]c(=O)c12` displayed a z-score of -0.208.
In the case of `C/C(=N\NC(=O)c1ccc(Cl)c(Cl)c1)c1ccc(Br)s1` it was 1.19.
In the case of `CC(=O)c1sc(Nc2nc3ccc(F)cc3s2)nc1C` it was 0.302; in that of `CCCCNC(=S)N/N=C/c1cc(C)ccc1C`, 1.48.
Compound `COc1cccc(C2CC(c3ccc(Cl)cc3)n3nc(N)nc3N2)c1` (centres undefined) came in with a z-score of 0.802.

(Values after PubChem BioAssay AID488969 (Vanderbilt High Throughput Screening Facility, 2010).)
